Assay [1] has as its system CRL-7250. The experiment in a line: Cytotoxic Profiling of Annotated Libraries Using Quantitative High-Throughput Screening (AID 1296008). Further: potency means the concentration at half of the fitted maximal effect. On max response: on the % scale 0 is the no-effect control and ±100 the full control effect. The note with it: Five cell lines viability, CellTiter-Glo ATP luminescence, 48-72 h; max response: hits give low values. The method in brief: (§1)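 Compounds were pin-transferred onto cells and incubated 48 or 72 hr at 37 degree Celsius, 95% humidity. CellTiter-Glo was added, plates sat 10 min at room temperature, then ATP-coupled luminescence was imaged as the viability read-out.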

Assay [2] relates to HEK293. The assay is described as above. The note with it: Five cell lines viability, CellTiter-Glo ATP luminescence, 48-72 h; max response: hits give low values. The essentials:
as §1

The subject of assay [3] is HaCat. The description is as above. The note with it: Five cell lines viability, CellTiter-Glo ATP luminescence, 48-72 h; max response: hits give low values. The method in brief: as §1
Assay [4] has as its system KB-3-1. The assay is described as above. The note with it: Five cell lines viability, CellTiter-Glo ATP luminescence, 48-72 h; max response: hits give low values. The method in brief: as §1
The test system of assay [5] is NIH3T3. The description is as above. The settings on record: Five cell lines viability, CellTiter-Glo ATP luminescence, 48-72 h; max response: hits give low values. The method in brief: as §1
In assay [6] the test system is HACAT. The experiment in a line: qHTS assay to identify novel small-molecules to repurpose for Merkel cell carcinoma treatment (AID 1296009). Further: potency means the concentration at half of the fitted maximal effect. The note with it: MCC and control cell lines, CellTiter-Glo viability, 72 h; at 44.8 µM (top of the series) unless noted. The method in brief:
(§2)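 Luminescence from CellTiter-Glo, read 10 min after addition at room temperature, reported viability following a 72 hr, 37 degree celsius treatment with NPC or MIPE compounds in titration; values normalized to plate controls.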

The subject of assay [7] is MCC-13. The assay is described as above. The note with it: MCC and control cell lines, CellTiter-Glo viability, 72 h; series mostly up to 46 µM. The essentials:
as §2

For assay [8], the system named is MCC-26. The assay is described as above. The settings on record: MCC and control cell lines, CellTiter-Glo viability, 72 h; series mostly up to 46 µM. The method in brief:
as §2

Assay [9] has as its system P93_24. The experiment in a line: qHTS profiling for inhibitors of Plasmodium falciparum proliferation (AID 504749).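 Further: 0% = DMSO vehicle and full inhibition = artemisinin control.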 The settings on record: P. falciparum in erythrocytes, SYBR Green DNA, 72 h; series mostly up to 28.7 µM. The essentials:
(§3)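 Fluorescence of SYBR Green-bound parasite DNA, read at 485/535 nm, served as the growth measure. Infected erythrocytes were cultured with compound 72 h; artemisinin (0.29 uM) and DMSO wells defined the normalization range.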

In assay [10] the test system is P94_40. Described as above. The note with it: P. falciparum in erythrocytes, SYBR Green DNA, 72 h; series mostly up to 28.7 µM. The method in brief: as §3
Assay [11] deals with PAD. Described as above. The settings on record: P. falciparum in erythrocytes, SYBR Green DNA, 72 h; series mostly up to 28.7 µM. The essentials: as §3
For assay [12], the system named is PC15. Described as above. The note with it: P. falciparum in erythrocytes, SYBR Green DNA, 72 h; series mostly up to 28.7 µM. The method in brief: as §3
The subject of assay [13] is PC26. Described as above. The settings on record: P. falciparum in erythrocytes, SYBR Green DNA, 72 h; series mostly up to 28.7 µM. The method in brief: as §3
The test system of assay [14] is PC49. The description is as above. The note with it: P. falciparum in erythrocytes, SYBR Green DNA, 72 h; series mostly up to 28.7 µM. The essentials:
as §3

The subject of assay [15] is SC27B. The description is as above. The settings on record: P. falciparum in erythrocytes, SYBR Green DNA, 72 h; series mostly up to 28.7 µM. The essentials:
as §3

The test system of assay [16] is TAB109. The assay is described as above. The settings on record: P. falciparum in erythrocytes, SYBR Green DNA, 72 h; series mostly up to 28.7 µM. The method in brief:
as §3

Assay [17] deals with TAB113. The description is as above. The note with it: P. falciparum in erythrocytes, SYBR Green DNA, 72 h; series mostly up to 28.7 µM. The method in brief: as §3
Assay [18] relates to TAB165. The assay is described as above. The note with it: P. falciparum in erythrocytes, SYBR Green DNA, 72 h; series mostly up to 28.7 µM. The essentials: as §3
In assay [19] the test system is W2. Described as above. The settings on record: P. falciparum in erythrocytes, SYBR Green DNA, 72 h; series mostly up to 28.7 µM. The method in brief: as §3
Assay [20] deals with HEK293T. The experiment in a line: qHTS assay to identify novel small-molecules to repurpose for Merkel cell carcinoma treatment (AID 1296009). Further: potency means the concentration at half of the fitted maximal effect. The note with it: MCC and control cell lines, CellTiter-Glo viability, 72 h; at 44.8 µM (top of the series). The method in brief:
as §2

Molecules are shown by their SMILES. Several values for one entry are separate records, joined by “and”; a condition that tells them apart may be missing. Equal values may be shown once. Inconclusive results are not listed. Some compounds were tested as several samples or in several runs, with calls that do not always agree. Unmarked numbers belong to inactive results. Activity calls are given as the source filed them. The call rests on the fitted dose curve; in most records, active means well fitted inhibition curve with a large enough effect; inconclusive means small, poorly fitted or top-dose-only effect; inactive means flat fitted curve, though single readings scatter.
Further: nearly all actives have a fitted effect of over 60% in size.

With `CC(C)C(=O)Oc1ccc(CO)cc1[C@H](CCN(C(C)C)C(C)C)c1ccccc1`, the max response in assay [1] is -3.71% and 3.58%; in assay [2] it was -22.5% and -1.3%; in [3] it was -23.8%; in [4], -1.04% and 2.37%; in assay [5], -3.14%. Also, the result in assay [3], in assay [5] and in assay [6] was inactive. Moreover, the Potency result in assay [7] and in [8] was “inactive” throughout.

With `COc1ccc(C2CC(c3ccccc3)=NN2c2ccc(S(N)(=O)=O)cc2)cc1` (stereo not drawn), in [1], the Potency is 10500 nM (active). The max response is -2.01% in assay [1]; 3.54% and 1.7% in [3]; -15.8% in assay [4]; -14.6% and -17.5% in assay [5]. For the same molecule, the Potency entry in assay [7] and in assay [8] was “inactive” each time.

For `COc1ccc2c(Oc3ccc(NC(=O)c4c(C)n(CC(C)(C)O)n(-c5ccccc5)c4=O)nc3)ccnc2c1`, the Potency in assay [1] is 18400 nM (active); in assay [3], 11600 nM (active); in [5], 3.66 µM (active). The max response in assay [1] was -5.8%; in assay [2], 3.25%; in assay [3] it was -3.13%; in [4] it was 3.31%. For the same molecule, the Potency entry in [7] and in assay [8] was “inactive” in each case.

As for `O=C(O)Cc1cccc2ccccc12`, the outcome in assay [9], in assay [11], in [12], in assay [14], in assay [16] and in assay [1] was inactive. Moreover, the outcome in assay [3] and in assay [6] was inactive. The Potency result in [10], in assay [13], in assay [15], in assay [17], in assay [18] and in assay [19] was “inactive” throughout. For the same molecule, the Potency result in assay [7] and in assay [8] was “inactive” in each case. The max response was 0.788% and 3.55% in assay [2]; -10.3% in [3]; 13.8% and -7.33% in assay [4]; -0.562% and 0.69% in [5].

Regarding `O=C(Nc1ccccc1-c1cn2c(CN3CCNCC3)csc2n1)c1cnc2ccccc2n1`, the results for the Potency in assay [1], in assay [2] and in assay [5] were 26400 nM (active), 23500 nM (active) and 29.6 µM (active), respectively. The max response in [3] is 4.92%. The outcome in assay [3] and in assay [6] was inactive.

Turning to `CC(=O)CCCCn1c(=O)c2c(ncn2C)n(C)c1=O`, the molecule was called inactive in assay [9], in assay [11], in assay [12], in assay [14], in assay [16] and in [2]. For the same molecule, the molecule was classed as inactive in assay [3], in assay [4], in assay [6] and in [20]. Further, the Potency entry in assay [10], in [13], in [15], in assay [17], in assay [18] and in assay [19] was “inactive” in each case. Moreover, the Potency entry in [7] and in assay [8] was “inactive” each time. The max response in [1] was -2.71% and -0.425%; in assay [2] it was -3.31%; in assay [3], -9.06%; in assay [4] it was -13.9%; in [5] it was 4.69% and 0.479%.

Take `CC(C)[C@H](CO)Nc1nc(Nc2ccc(C(=O)O)c(Cl)c2)c2ncn(C(C)C)c2n1`: the molecule was classed as inactive in [1], in assay [3], in [4], in assay [5] and in assay [6]. In addition, the max response was 1.29% in assay [2], 4.58% in assay [3] and -1.87% in assay [5]. The Potency entry in assay [7] is “inactive”.

For the molecule `O=C(NC1CCOCC1)c1ccc(-c2cc(-c3cn[nH]c3-c3ccccn3)ccn2)cc1`, the max response in [1] was -5.17%; in assay [2], -15.5%; in [3] it was 2.12%; in assay [4], -6.4% and 1.2%. The call in assay [1], in assay [3] and in [6] was inactive. The Potency entry in assay [7] and in assay [8] was “inactive” throughout.

Take `CC[C@]1(O)C[C@@H]2CN(CCc3c([nH]c4ccccc34)[C@@](C(=O)OC)(c3cc4c(cc3OC)N(C)[C@H]3[C@@](O)(C(=O)OC)[C@H](OC(C)=O)[C@]5(CC)C=CCN6CC[C@]43[C@@H]65)C2)C1`: the Potency in [1] is 266 nM (active); in assay [2], 66.8 nM (active) and 84.1 nM (active) and 46.1 nM (active); in assay [4], 2.91 µM (active) and 18.4 nM (active); in assay [5], 0.335 µM (active); in assay [7], 119 nM (active) and 1.19 µM (active). Moreover, the max response in [3] was 0.756%. In addition, the molecule was classed as inactive in assay [3] and in assay [6].

`COc1ncc(-c2ccc3nccc(-c4ccnnc4)c3c2)cc1NS(=O)(=O)c1ccc(F)cc1F`: the max response in [1] is -92.9%; in assay [2], -126%; in assay [3], -157%. Besides, the Potency in [2] is 20.6 nM (active); in [3], 6.5 nM (active); in assay [4] it was 590 nM (active) and 103 nM (active); in assay [5], 0.0037 µM (active); in assay [7], 833 nM (active); in assay [8], 372 nM (active).

As to `CCCNC(=O)NS(=O)(=O)c1ccc(Cl)cc1`, the outcome in [9], in assay [11], in [12], in assay [14], in [16] and in assay [1] was inactive. The result in assay [2], in assay [3], in assay [5], in assay [6] and in assay [20] was inactive. The Potency result in assay [10], in assay [13], in [15], in assay [17], in assay [18] and in assay [19] was “inactive” throughout. Moreover, the Potency result in assay [7] and in assay [8] was “inactive” throughout. Moreover, the max response in assay [1] was -0.307%; in assay [2], -0.916%; in assay [3], -1.01%; in assay [4], -1.87% and 8.57%.

With `CCOc1ccc(Nc2nc(-c3c(C)nc4ccccn34)cs2)cc1`, the Potency in assay [1] is 146 nM (active); in assay [2], 46.1 nM (active); in assay [4], 33.2 nM (active) and 32.6 nM (active); in [5] it was 5.3 nM (active) and 73.1 nM (active); in [7], 37.2 nM (active). Moreover, in assay [3], the max response is 3.42%. Also, the result in assay [3] and in [6] was inactive.

For the molecule `CCN(CC)CCNC(=O)c1ccc(N)cc1`, the molecule was called inactive in assay [9], in assay [11], in [12], in assay [14], in assay [16] and in [1]. In addition, the result in assay [2], in assay [4], in assay [5] and in [20] was inactive. For the same molecule, the Potency result in assay [10], in assay [13], in assay [15], in assay [17], in [18] and in [19] was “inactive” throughout. Moreover, the Potency result in [7] and in assay [8] was “inactive” throughout. Moreover, the max response in assay [3] is 0.0096%; in [4], -16.7%. Moreover, the outcome in assay [3] and in assay [6] was “inactive; activator” each time.

These data come from PubChem BioAssay (NCATS).
